High-throughput results deposited in PubChem BioAssay by The Scripps Research Institute Molecular Screening Center.
DAX1 inh-1: inhibitors of DAX1 repression of SF-1 activated StAR promoter; inhibition, % at 6.8 µM; AID 652010; hit rate 1.1% among 370,000; HEK293T StAR-luciferase reporter, SF-1/DAX-1 repression relief;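 active = inhibition above the mean over all tested compounds plus 3 SD, cut at about 3.6% in these data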;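 also: higher inhibition means more luminescence from relief of DAX-1 repression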
DAX1 inh-2: inhibitors of human orphan nuclear receptor DAX1 (NR0B1); P51843; HEK293 Gal4-DAX1 luciferase reporter, luminescence; inhibition, % at 6.75 µM; hit rate 0.99% among 340,000;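 active = inhibition above the mean over all tested compounds plus 3 SD, cut at about 4.2% in these data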;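 also: inhibition shows as a rise in luminescence from relieved DAX1 repression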
Target sequence (P51843 207-470 limits assumed): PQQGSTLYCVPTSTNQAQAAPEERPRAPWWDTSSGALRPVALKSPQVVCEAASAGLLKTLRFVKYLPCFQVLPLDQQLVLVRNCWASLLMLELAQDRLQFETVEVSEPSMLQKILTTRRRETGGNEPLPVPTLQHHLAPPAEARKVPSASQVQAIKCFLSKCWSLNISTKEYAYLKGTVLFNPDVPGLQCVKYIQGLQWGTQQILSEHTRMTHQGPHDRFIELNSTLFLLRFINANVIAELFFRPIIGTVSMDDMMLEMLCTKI
AHR act: human AHR activation | P35869 | AHR-responsive luciferase reporter cells, luminescence | activation, % at 5 µM | hit rate 2.5% among 320,000; in the data active = activation above about 47%
hgDAF12 agonist: hgDAF-12 agonism, primary luciferase screen; HEK293 GAL4-hgDAF12 UAS-luciferase reporter, agonist luminescence; normalized to butyrate control; activation, % at 6.8 µM; hit rate 1.8% among 370,000;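 active = activation above a cutoff set at the mean of all screened compounds plus 3 SD, cut at about 10% in these data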
ssDAF-12 act: activators of S. stercoralis DAF-12 nuclear receptor | HEK293 ssDAF-12/GRIP1 lit1-tk-luc reporter, luminescence; % of 3 µM dafachronic acid response | activation, % at 6.8 µM | hit rate 1% among 370,000 | AID 652126;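 active = activation above the mean over all tested compounds plus 3 SD, cut at about 0.9% in these data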
hcDAF12 agonist: activators of H. contortus DAF-12 nuclear receptor. HEK293 hcDAF-12 lit1-tk-luc reporter, luminescence; 0% DMSO, 100% Δ7-dafachronic acid. activation, % at 6.8 µM. hit rate 1.4% among 370,000. AID 652067;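 active = activation above the mean of all tested compounds plus 3 SD, cut at about 5.5% in these data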
Hits are given with their value; . = inactive; / = no result given. The list is not random: actives were taken first. Their share in the collection is about 5.7%.

SMILES | DAX1 inh-1 | DAX1 inh-2 | AHR act | hgDAF12 agonist | ssDAF-12 act | hcDAF12 agonist
COc1ccc(C(=O)O/N=C(\N)c2ccc(Cl)cc2)cc1 | . | . | . | . | . | .
Cc1onc(-c2ccc3c(c2)OCO3)c1-c1ccc2[nH]ccc2c1 | . | . | . | . | . | .
NC(=O)C1CC(=O)N(c2ccc(OCc3ccc(Cl)cc3)cc2)C1 (stereo not drawn) | . | . | . | 11.6 | . | .
C/C(=N\NC(=O)c1ccccc1C)c1ccc(NC(=O)c2cccs2)cc1 | . | . | . | 12 | . | .
CC(C)C(=O)Nc1cccc(-c2csc(-c3ccccc3)n2)c1 | . | . | 68 | . | . | .
CC(C)CC(=O)Nc1ccc(-c2cn3ccsc3n2)cc1 | . | . | . | 11 | . | .
CC(=O)NC(CCS(C)(=O)=O)C(=O)N1CCc2ccccc21 (stereo not drawn) | . | . | . | . | 1.0 | 5.6
Cc1nc2ccc(Br)cn2c1C(=O)N/N=C\c1ccccc1[N+](=O)[O-] | . | / | . | 10.5 | . | 6.2
COC(=O)C1=C(C)NC2=C(C(=O)CC(C)(C)C2)C1c1ccsc1 (stereo not drawn) | . | . | . | . | . | .
COc1ccc2oc(C(=O)OCC(=O)N3CCCCC3)c(C)c2c1 | . | 4.9 | . | . | . | .
COCCN(C(=O)COC(=O)CSc1ccc2ccccc2c1)c1c(N)n(Cc2ccccc2)c(=O)[nH]c1=O | . | . | . | . | . | .
OCCN(Cc1ccccc1)CC(O)COc1ccc(-c2ccccc2)cc1 (stereo not drawn) | . | . | . | . | . | .
S=C(Nc1ccc(Cl)cc1Cl)N1CCCCC1 | . | . | . | . | . | 5.8
C/C(=N\NC(=O)C1CC1)c1ccc(C)cc1C | . | . | . | . | . | .
Cc1nn(CC(=O)OC(C)C(=O)Nc2ccccc2[N+](=O)[O-])c(C)c1[N+](=O)[O-] (stereo not drawn) | . | . | . | . | 3.5 | .
C#CCNC(=O)C[C@H]1C[C@@]2(C(=O)OC)C(=C[C@H](COCc3ccccc3)O[C@@H]2C)N(CCc2ccc(OC)c(OC)c2)C1=O | . | / | / | . | . | .
CCOc1nc(-c2ccncc2)nc2ccccc12 | . | . | 114 | . | . | .
CC(C)OC(=O)CSc1nnc(-c2ccc(C(C)(C)C)cc2)n1N | . | 5.0 | . | . | . | .
COc1ccc(C(=O)Nc2cnc3ccccn3c2=O)cc1 | . | . | . | 11.7 | . | .
Fc1ccc(Nc2nc(-c3ccncc3)nc3ccccc23)cc1 | . | . | 52 | . | . | .
Cc1ccc(-c2nc3ncccc3n2O)cc1 | . | . | . | . | . | .
Cc1ccc(Cn2c(SC(C)C(N)=O)nc3ccccc3c2=O)cc1 (stereo not drawn) | . | . | . | . | . | .
Cc1ccc(Cc2c(-c3cccc(Br)c3)nc3ccc(C)cn23)cc1 | . | / | / | 12 | . | .
COc1cccc(-c2nnc(SCC(=O)Nc3ccc(Oc4ccccc4)cc3)n2Cc2ccco2)c1 | . | / | / | . | . | .
CC(C)(C)C(=O)Nc1cc(S(=O)(=O)Nc2ccc(Cl)cc2)ccc1O | . | 4.3 | . | . | . | .
SMILES | DAX1 inh-1 | DAX1 inh-2 | AHR act | hgDAF12 agonist | ssDAF-12 act | hcDAF12 agonist
COCCCNC(=O)C[C@H]1C[C@@]2(C(=O)OC)C(=C[C@H](C(C)C)O[C@@H]2C2CC2)N(Cc2ccccc2)C1=O | . | / | / | . | . | .
O=C(Nc1c(C(=O)Nc2cccc(F)c2)oc2ccccc12)c1ccc2c(c1)OCO2 | . | . | . | . | . | .
CCCN(CCC)S(=O)(=O)c1ccc(C(=O)NCc2n[nH]c(=S)n2-c2ccc(Cl)c(Cl)c2)cc1 | . | 5.2 | . | . | . | .
CC(C)(C)OC(=O)N1CCCN(C(=O)Nc2ccc(C(F)(F)F)cc2)CC1 | . | / | . | . | . | .
C[C@H](CO)N1C[C@H](C)[C@@H](CN(C)C(=O)Nc2ccc(C(F)(F)F)cc2)OCc2cn(nn2)CCCC1=O | . | / | / | . | . | .
COC(=O)[C@]12C[C@H](CC(=O)N3CCCCC3)C(=O)N(Cc3ccc4c(c3)OCO4)C1=C[C@H](COCc1ccccc1)O[C@@H]2C | . | / | / | . | . | .
O=C(O)C1=C[C@H](c2cccs2)C[C@H](OCc2ccc(CO)cc2)O1 | . | . | . | . | . | .
c1ccc2c(Nc3nnc(-c4ccncc4)s3)cccc2c1 | . | . | 63 | 10 | . | .
O=C(NCc1nnc2c(C(F)(F)F)cc(Cl)cn12)c1ccc2c(c1)OCO2 | . | . | 52 | . | . | .
CCOc1ccc(NC(=O)CSc2nnc(Cc3csc(C)n3)o2)cc1 | . | . | . | . | . | .
CN(C(=O)c1ccc(NC(=O)Cc2cccc(NC(=O)C3CCN(C(=O)c4ccccc4)CC3)c2)cc1)C1CCCC1 | . | . | . | . | . | .
Cc1cc(C)c(NC(=O)COc2nncc3ccccc23)c(C)c1 | . | . | . | . | 1.6 | .
CC(=O)N(CCc1ccccc1)Cc1cc2cc(C)ccc2[nH]c1=O | . | . | 54 | . | . | .
COc1cc(NC(=O)c2noc3c2CCCC3)c(OC)cc1Cl | / | . | 55.3 | / | / | /
Cc1c(C(=O)Nc2ccccc2F)sc2nc3n(c(=O)c12)CCC3 | . | . | . | 11 | . | .
CC[C@H](NC(=O)[C@@H](Cc1ccccc1)NC(=O)[C@H]1O[C@@H](n2ccc(=O)[nH]c2=O)[C@H](O)[C@@H]1O)c1ccccc1 | . | / | / | . | . | .
CC(C)(C)c1csc(NC(=O)Nc2ccccc2)n1 | . | . | . | 12.4 | . | .
Cc1ccc2c(cnn2C(=O)CCC(=O)N2CCCCC2)c1 | . | . | . | . | . | .
O=C(OCc1cn(Cc2cccc(F)c2F)nn1)N1CCOCC1 | . | / | / | . | . | .
Cc1cc(NC(=O)CSc2nnc(Cc3ccccc3)o2)no1 | . | 5.1 | . | . | . | .
COc1ccc(N2CC(NS(=O)(=O)c3ccc(F)cc3)CC2=O)cc1 (stereo not drawn) | . | . | . | . | . | .
Cc1cccc(N2C(=O)N3[C@H](c4ccc(Br)cc4)[C@@H]4C(=O)N(C(C)(C)C)C(=O)[C@@H]4[C@]3(C)C2=O)c1 | . | . | . | . | . | .
CCc1nc2c(OCc3ccc(OC)cc3)cccn2c1N(C)C(=O)c1ccncc1 | . | / | / | . | . | .
CN(C)/C=C(\C#N)c1nc2ccccc2[nH]1 | . | . | . | . | . | .
Cc1cc2ncc(C(=O)N=CN(C)C)cn2n1 | . | . | . | . | . | .
SMILES | DAX1 inh-1 | DAX1 inh-2 | AHR act | hgDAF12 agonist | ssDAF-12 act | hcDAF12 agonist
COCCNC(=S)N/N=C(\C)c1ccc(-n2ccnc2)cc1 | . | . | 87 | . | . | .
COc1ccc(OC)c(NC(=S)N(CCc2c(C)[nH]c3ccc(C)cc23)Cc2cccs2)c1 | . | . | . | . | . | .
CC1CCN(C(=O)Cn2nnc(-c3cccs3)n2)CC1 | 3.6 | 6.0 | . | . | . | .
COc1ccc(/C=N/NC(=O)c2cccc([N+](=O)[O-])c2)c2ccccc12 | . | . | . | . | . | .
Fc1cccc2sc(Nc3nc4c(F)cccc4s3)nc12 | . | . | . | . | . | .
COc1cc2c(cc1NC(=O)c1cccc([N+](=O)[O-])c1)oc1ccccc12 | . | . | 58 | . | . | .
COC(=O)C1CN(C(=O)c2ccc(OC(F)F)cc2)c2ccccc2O1 (stereo not drawn) | . | 4.3 | . | . | . | .
O=C(O)c1ccc(NC(=S)N2CCCCC2)cc1 | . | . | . | . | . | .
COC(=O)C1CN(C2CC2)CCS(=O)(=O)N1Cc1cn(Cc2ccc(OC)cc2)nn1 (stereo not drawn) | . | / | / | . | . | .
CCN(CC)c1ccc(/C=N/n2c(-c3ccccc3Br)n[nH]c2=S)cc1 | . | . | . | . | . | .
